Assay [1] can be described thus: qHTS assay to test for compound auto fluorescence at 535 nm (green) in HEK293 cells (AID 720680). (In qHTS, concentration-response curves come from the screen itself.)
Assay [2] is described as follows: qHTS assay to test for compound auto fluorescence at 460 nm (blue) in HEK293 cell free culture (AID 720681). Also: potency is read from the fitted curve at half-maximal effect. The method, boiled down:
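Blue fluorescence (Ex 405/Em 460 nm, triamterene-equivalent) was read immediately after pin transfer of compound or DMSO into medium (DMEM, 10% FBS) without cells.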

A short description of assay [3]: qHTS assay to test for compound auto fluorescence at 535 nm (green) in HEK293 cell free culture (AID 720682). The method in brief: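 Using fluorescein as calibrant, autofluorescence was quantified at 485/535 nm in cell-free DMEM containing 10% FBS after pintool addition of compound or vehicle.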
Assay [4] is described as follows: qHTS assay to test for compound auto fluorescence at 590 nm (red) in HEK293 cell free culture (AID 720683). The method, boiled down:
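Red-channel autofluorescence of compounds in culture medium (DMEM, 10% FBS), no cells, measured at 540/590 nm. Rose Bengal sodium is the reference fluorophore for equivalence.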

Assay [5] can be described thus: qHTS assay to test for compound auto fluorescence at 590 nm (red) in HepG2 cell free culture (AID 720684). The method in brief:
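Plate contents were MEM with 10% FBS plus test compound or DMSO, no cells. Fluorescence was recorded with 540 nm excitation and 590 nm emission.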

A short description of assay [6]: qHTS assay to test for compound auto fluorescence at 460 nm (blue) in HepG2 cell free culture (AID 720685). Also: potency is read from the fitted curve at half-maximal effect. The method, boiled down:
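Compound (23 nL) or DMSO pinned into cell-free MEM with 10% FBS; blue fluorescence read at 405/460 nm excitation/emission, expressed as auto-fluorescence equivalency to triamterene.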

Assay [7] can be described thus: qHTS assay to test for compound auto fluorescence at 535 nm (green) in HepG2 cell free culture (AID 720686).
Assay [8] is described as follows: qHTS assay to test for compound auto fluorescence at 460 nm (blue) in HepG2 cells (AID 720687). Also: potency is read from the fitted curve at half-maximal effect. The method, boiled down:
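Blue-channel autofluorescence (Ex/Em 405/460 nm, triamterene-equivalent) was measured after 1 hr compound exposure at 37 C, 5% CO2. Cells were HepG2, plated overnight at 37 C in MEM plus 10% FBS.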

Assay [9] deals with Glucocorticoid receptor (Homo sapiens) (UniProt P04150). Description: qHTS assay to identify small molecule antagonists of the glucocorticoid receptor (GR) signaling pathway (AID 720692; active = well fitted inhibition curve with a large enough effect in the signal ratio in the repeat runs, not every such curve was filed as active; the % refers to the signal ratio; also: potency is read from the fitted curve at half-maximal effect). The method, boiled down: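 Dexamethasone (5 nM final) stimulated a stably integrated GRE-beta-lactamase reporter in HeLa cells during 18 h co-incubation with compounds; signal was quantified as fluorescence intensity of B/G FRET substrate after 2 h.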
Sequence of Glucocorticoid receptor (Homo sapiens) (P04150 whole entry, looked up): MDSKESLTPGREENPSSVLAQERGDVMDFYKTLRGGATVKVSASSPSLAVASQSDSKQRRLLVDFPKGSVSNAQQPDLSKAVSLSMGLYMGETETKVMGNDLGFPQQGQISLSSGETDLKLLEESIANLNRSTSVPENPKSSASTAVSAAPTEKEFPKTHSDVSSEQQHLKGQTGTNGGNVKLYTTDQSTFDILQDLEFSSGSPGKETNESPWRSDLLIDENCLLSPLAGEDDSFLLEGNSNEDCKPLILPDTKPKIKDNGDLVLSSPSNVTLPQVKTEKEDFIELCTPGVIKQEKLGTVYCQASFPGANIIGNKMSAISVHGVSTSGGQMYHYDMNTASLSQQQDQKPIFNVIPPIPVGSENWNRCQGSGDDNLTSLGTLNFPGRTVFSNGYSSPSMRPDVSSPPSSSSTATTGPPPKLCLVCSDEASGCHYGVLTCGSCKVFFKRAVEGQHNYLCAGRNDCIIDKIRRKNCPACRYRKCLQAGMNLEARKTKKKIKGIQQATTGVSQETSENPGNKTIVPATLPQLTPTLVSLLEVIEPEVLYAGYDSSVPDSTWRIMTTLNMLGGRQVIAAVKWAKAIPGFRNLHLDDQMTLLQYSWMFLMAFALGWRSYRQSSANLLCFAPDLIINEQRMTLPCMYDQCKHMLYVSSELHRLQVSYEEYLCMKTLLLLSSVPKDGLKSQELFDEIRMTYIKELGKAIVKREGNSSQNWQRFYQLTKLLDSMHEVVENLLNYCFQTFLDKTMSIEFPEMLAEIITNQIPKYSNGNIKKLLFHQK

Assay [10] has the same target. Kind of assay: qHTS assay to identify small molecule agonists of the glucocorticoid receptor (GR) signaling pathway (AID 720691; active = well fitted activation curve with a large enough effect in the signal ratio in the repeat runs, not every such curve was filed as active; the % refers to the signal ratio). The method in brief: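 Reporter read-out: fluorescence intensity following 2 h room-temperature LiveBLAzer B/G FRET substrate loading. Prior step: GR-bla HeLa cells held 4 h, then treated 18 h at 37 C.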

“And” between values parts separate entries of the source, which are not always exact repeats. Identical values can stand only once. A number with no mark means an inactive call. Records with an inconclusive call do not appear. The source made the active and inactive calls. Unless noted, calls follow the shape of the dose curve; as a rule, active = well fitted curve in the direction sought with a large enough effect in the repeat runs; inconclusive = weak or mixed curves; inactive = flat fitted curve, though single readings scatter.
% is scaled to controls: 0 for no effect and ±100 for the full control effect; tags tell the direction and shape of the fitted curve or compound fluorescence and quenching.

`Nc1ccc(Oc2ccc(Cl)cc2)cc1`: the Potency entry in assay [1], in assay [2], in assay [3], in assay [4], in assay [5] and in assay [6] was “inactive” throughout. The Potency result in assay [7] and in [8] was “inactive” each time. Further, in assay [9], the Potency was 24 µM (active).

Turning to `CCN1C(=O)c2ccccc2C1Nc1ccc(OCCN2CCCCC2)cc1` (centres undefined), the Potency result in [1], in assay [2], in [3], in assay [4], in assay [5] and in [6] was “inactive” in each case. Further, the Potency result in assay [7], in assay [8], in [10] and in assay [9] was “inactive” each time.

As to `Cc1ccc(-c2ccccc2)cc1`, the Potency result in assay [1], in assay [2], in assay [3], in assay [4], in assay [5] and in assay [6] was “inactive” throughout. In addition, the Potency result in assay [7], in assay [10] and in assay [9] was “inactive” each time.

For the compound `CCCC(=O)OCCc1ccccc1`, the Potency entry in assay [1], in [2], in assay [3], in assay [4], in assay [5] and in assay [6] was “inactive” each time. Further, the Potency result in assay [7] and in assay [10] was “inactive” each time.

Regarding `CC1(C)[C@@H](O)CC[C@]2(C)[C@H]3C(=O)C=C4[C@@H]5C[C@@](C)(C(=O)O)CC[C@]5(C)CC[C@@]4(C)[C@]3(C)CC[C@@H]12`, the Potency result in assay [1], in assay [2], in [3], in assay [4], in assay [5] and in assay [6] was “inactive” each time. Besides, the Potency result in assay [7] and in assay [8] was “inactive” throughout. In addition, the Potency in [9] is 23.9 µM (active) and 21.3 µM (active) and 43.2 µM (active).

For the compound `O=C(c1ccc(O)c(O)c1)c1ccc(O)cc1O`, the Potency result in [1], in assay [3], in [4], in assay [6], in assay [7] and in assay [8] was “inactive” throughout. In addition, the Potency result in [10] is “inactive”. In addition, the Potency in assay [2] is 35.5 µM (active).

As to `O=C1CCCCCCCCCCCCCCCO1`, the Potency entry in assay [1], in assay [2], in assay [3], in [4], in assay [6] and in assay [7] was “inactive” in each case. Also, the Potency result in [8] and in [10] was “inactive” each time.

For the compound `CC(=O)CC(=O)Nc1ccc(S(=O)(=O)O)cc1`, the Potency entry in assay [1], in assay [2], in [3], in assay [4], in [6] and in [7] was “inactive” in each case. Also, the Potency entry in assay [8] and in assay [10] was “inactive” throughout.

Turning to `COc1c(C)c2c(c(O)c1C/C=C(\C)CCC(=O)OCCN1CCOCC1)C(=O)OC2`, the Potency result in assay [1], in [2], in assay [3], in assay [4], in assay [6] and in [7] was “inactive” throughout. In addition, the Potency entry in assay [8] and in assay [10] was “inactive” in each case.

On to `CC(C)NC[C@@H](O)COc1ccc(CC(N)=O)cc1`, for which the Potency entry in assay [1], in assay [2], in assay [3], in [4], in [6] and in assay [7] was “inactive” each time. Also, the Potency entry in assay [8] is “inactive”.

With `C1CCC(SSC2CCCCC2)CC1`, the Potency result in assay [1], in assay [2], in [3], in assay [4], in assay [6] and in assay [7] was “inactive” in each case. Besides, the Potency entry in assay [8], in assay [10] and in [9] was “inactive” throughout.

In the case of `O=C(O)[C@H](O)[C@@H](O)[C@H](O[C@@H]1O[C@H](CO)[C@H](O)[C@H](O)[C@H]1O)[C@H](O)CO`, the fluorescence, % of fluorescein in [1] is -0.0275% [at 18.6 µM]. Also, the fluorescence, % of fluorescent control was -0.0747% [at 18.6 µM] in assay [2], -0.292% [at 18.6 µM] in assay [4], 0.0634% [at 18.6 µM] in assay [6] and 0.0744% [at 18.6 µM] in assay [8]. For the same compound, the activity change in [3] is -0.0154% [at 18.6 µM, hits give high values]. Further, the fluorescence, % of fluorescein control in assay [7] is -0.112% [at 18.6 µM]. Also, the Potency result in assay [10] and in assay [9] was “inactive” each time.

With `O=C1c2ccccc2C(=O)N1SC1CCCCC1`, the Potency entry in assay [1], in assay [2], in [3], in assay [4], in [6] and in [7] was “inactive” in each case. The Potency result in assay [8] is “inactive”.

Regarding `CCCCCCCCCCCCCC[N+](C)(C)Cc1ccccc1`, the Potency entry in assay [1], in [2], in assay [3], in assay [4], in [6] and in assay [7] was “inactive” throughout. The Potency entry in assay [8] was “inactive”.

With `CC(CO)Oc1ccccc1` (centres undefined), the Potency entry in assay [1], in assay [2], in assay [3], in assay [4], in assay [6] and in [7] was “inactive” each time. Also, the Potency result in assay [8], in [10] and in assay [9] was “inactive” in each case.

As to `O=C(O)Cc1ccccc1Nc1c(Cl)cccc1Cl`, the Potency entry in [1], in [2], in assay [4], in [5], in assay [6] and in assay [7] was “inactive” in each case. For the same compound, the Potency result in assay [8] is “inactive”.

In the case of `CCc1cccc(CC)c1NC(=O)CN(CC(=O)O)CC(=O)O`, in assay [1], the fluorescence, % of fluorescein was 0.0114% [at 18.6 µM]. Further, the fluorescence, % of fluorescent control is 0.0332% [at 18.6 µM] in assay [2], 0.184% [at 18.6 µM] in [4], -0.0593% [at 18.6 µM] in assay [6] and 0.148% [at 18.6 µM] in [8]. Also, in [3], the activity change was 0.0655% [at 18.6 µM, hits give high values]. Also, the fluorescence, % of fluorescein control in assay [7] was 0.0075% [at 18.6 µM]. The Potency entry in assay [10] and in assay [9] was “inactive” in each case.

As for `CCCCOC(=O)CO`, the Potency result in assay [1], in assay [2], in [3], in [4], in assay [6] and in [7] was “inactive” in each case. Moreover, the Potency result in assay [8], in assay [10] and in assay [9] was “inactive” throughout.

In the case of `Cc1ccc(C)cc1`, the Potency entry in [1], in assay [2], in [3], in [4], in [6] and in [7] was “inactive” each time. For the same compound, the Potency entry in assay [10] and in assay [9] was “inactive” in each case.

Consider `Cc1c(C)c([N+](=O)[O-])c(C(C)(C)C)c([N+](=O)[O-])c1C`, for which the Potency entry in assay [1], in assay [2], in [4], in [5], in assay [6] and in assay [7] was “inactive” each time. The Potency entry in assay [8] is “inactive”.

On to `CCCCCCCCCCCCOC(=O)c1ccc(O)cc1`, for which the Potency entry in [1], in [2], in [4], in [5], in assay [6] and in assay [7] was “inactive” throughout.

Regarding `Cc1cc(=O)oc2cc(O)cc(O)c12`, the Potency entry in assay [1], in assay [3], in [4] and in assay [7] was “inactive” throughout. Besides, the Potency was 39.8 µM (active) in assay [2], 39.8 µM [fluorescent] (active) in assay [6] and 35.5 µM [fluorescent] (active) in assay [8].

Regarding `CC(C)(C)c1csc(-c2cc3cc(OCc4ccccc4CC(=O)O)ccc3o2)n1`, the Potency entry in [1], in assay [2], in [3], in assay [4], in [6] and in assay [7] was “inactive” in each case. Moreover, the Potency entry in assay [8] is “inactive”.

On to `Cc1c(F)c(N2CCNC(C)C2)cc2c1c(=O)c(C(=O)O)cn2C1CC1` (centres undefined), for which the Potency result in [1], in [2], in assay [3], in [4], in assay [6] and in assay [7] was “inactive” throughout. In addition, the Potency entry in [8], in assay [10] and in assay [9] was “inactive” throughout.

Values taken from PubChem BioAssay (Tox21).
